# The full ranking holds about 68,000 sequences; the median of “fluorescence intensity (a.u.)” is about 9,100, and the highest 2% start at about 16,000. Shown is part of a subset that was picked to be rich in the highest values.
# Molecular target: OsWRKY34 (Oryza sativa, UniProt Q0JBA9 1-250)
# Assay: protein-binding microarray (RPBM); PBS, 2% BSA, 51.3 ng/ul salmon testes DNA, 50 uM zinc acetate, 200 nM TF, 25 C, 1 h; high values mean tight binding
# Conditions: protein: recombinant; tags: N-terminal polyhistidine and DsRed monomer fusion (pET32a); label: CyDye5-dUTP incorporated in the synthesized complementary strand; 3' TTTTT single-stranded linker to array surface; dsDNA, one strand shown
# Method in brief: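 The binding signal is fluorescence intensity per array feature (arbitrary units). Readings came from an Axon 4000B scanner after a washed, 2% BSA-blocked, double-stranded custom Agilent array had been incubated for 1 h at 25 °C with 200 nM protein and 50 µM zinc acetate. The protein was a Ni–NTA-purified transcription factor fused N-terminally to polyhistidine and DsRed, expressed in E. coli BL21-CodonPlus.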
# OsWRKY34, sequence (Q0JBA9 entry or part of it): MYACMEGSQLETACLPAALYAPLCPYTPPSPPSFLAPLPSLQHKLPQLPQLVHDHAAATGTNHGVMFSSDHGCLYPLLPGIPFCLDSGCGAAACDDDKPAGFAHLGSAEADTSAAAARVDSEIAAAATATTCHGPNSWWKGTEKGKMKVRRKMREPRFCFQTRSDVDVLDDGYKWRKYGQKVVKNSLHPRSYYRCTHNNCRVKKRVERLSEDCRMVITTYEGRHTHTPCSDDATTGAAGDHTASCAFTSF
row,Sequence,binding signal
1,TGGTTATGTGCCACAAATCATATATGCAATTTTGACTATACGGAGTCACCTAGTGCAG,9270 fluorescence intensity (a.u.)
2,AAGATTTGCTGGGAGGGTGGGGTGGGGATTAGTCCCTAAACGGAGTCACCTAGTGCAG,24500 fluorescence intensity (a.u.)
3,ACCTCTGTTTTTAATAGATGACGTGTCGTTGACTTTTTATCGGAGTCACCTAGTGCAG,13300 fluorescence intensity (a.u.)
4,GGAGTGTGGCGGAGCGGGAGTTCGCGGGCGGACGGCGGGGCGGAGTCACCTAGTGCAG,11700 fluorescence intensity (a.u.)
5,CCACCACGGACTCCGCCGCCGCTCCCGCCACCGCCACATCCGGAGTCACCTAGTGCAG,10600 fluorescence intensity (a.u.)
6,CGTTGTTTATCTTTTCTAATGCCATGTGTATATATGATTCCGGAGTCACCTAGTGCAG,10500 fluorescence intensity (a.u.)
7,TTTTCTATTTCCCACTACTTTTCGTCATTTTTCTAATATTCGGAGTCACCTAGTGCAG,18100 fluorescence intensity (a.u.)
8,AAGGATATAAGGGTGGTTGAGGGGTAGAATAGGAAGAAATCGGAGTCACCTAGTGCAG,9360 fluorescence intensity (a.u.)
9,GGGCGGAGAGTTGGGGTTTGGGTTGGTGGCGGTGGGCCGGCGGAGTCACCTAGTGCAG,14800 fluorescence intensity (a.u.)
10,TCTCCCTCAGTTACTGCCTTGCTCCCCAACCCCAGGAGCACGGAGTCACCTAGTGCAG,9230 fluorescence intensity (a.u.)
11,GGGGAGGAATTATGGACTATTTGGATGGGCTTTTTTTACTCGGAGTCACCTAGTGCAG,8030 fluorescence intensity (a.u.)
12,GGAGGAGGAGGTGGTGGTGGTGGTGAAGCCGCGGAGGTGCCGGAGTCACCTAGTGCAG,18000 fluorescence intensity (a.u.)
13,TGGTGGTGGTGGTGGCTGTAGTGTGGAGGTGGTGGGGAGTCGGAGTCACCTAGTGCAG,16700 fluorescence intensity (a.u.)
14,GGATGGGCATGGAGGAGGTGCAGTGAGTGGAGCTGGAGGACGGAGTCACCTAGTGCAG,8730 fluorescence intensity (a.u.)
15,ATGACTTTAATATGTTAGCTTTTCATGCATGTGTCAATTTCGGAGTCACCTAGTGCAG,8700 fluorescence intensity (a.u.)
16,CGTTGACTCCATCTCTTTAACATATTTTAGGAGCATGCTTCGGAGTCACCTAGTGCAG,8610 fluorescence intensity (a.u.)
17,GCTAGTTGTAATATACACATAATTGTTGCTTCATTTCAACCGGAGTCACCTAGTGCAG,9790 fluorescence intensity (a.u.)
18,GATTGAGTGTGCCCGTGTGAGATAGAATCTTTTTGCCCTTCGGAGTCACCTAGTGCAG,8930 fluorescence intensity (a.u.)
19,TCTCTCTCTCGTGCGTCACCTCCTCGCGTGCTCAGCGCCGCGGAGTCACCTAGTGCAG,8780 fluorescence intensity (a.u.)
20,CAATCTCTCTCTCTCTCTCTCTCGCTGCTGCTGCTCCTTCCGGAGTCACCTAGTGCAG,9770 fluorescence intensity (a.u.)
21,GTGGGTATGGTTGACTTGACGGACGTACTACTCCATACTACGGAGTCACCTAGTGCAG,8190 fluorescence intensity (a.u.)
22,AGATTTGACTATCCTGCTGGAATCCGGTAACAATTTTTCACGGAGTCACCTAGTGCAG,9560 fluorescence intensity (a.u.)
23,GCTATACATCTTTCCACTACTTCTCCTCAGCTCGCTTTCCCGGAGTCACCTAGTGCAG,8130 fluorescence intensity (a.u.)
24,GAGCTCCTGTTGGTCGGGGACGTTTCGCGTTGGTTCCTCTCGGAGTCACCTAGTGCAG,12000 fluorescence intensity (a.u.)
25,GGTGGGCTATAAATATAGTTGGGGAGGGGAGGGAAGACCCCGGAGTCACCTAGTGCAG,16700 fluorescence intensity (a.u.)
26,AGAAGGAGAAGGCGGGGAGAGGCGGGGCGGCCACGGGAGACGGAGTCACCTAGTGCAG,12500 fluorescence intensity (a.u.)
27,TTTGCTGCTGCTGCTTCTAGGGTTAGGGTTTGGGGTGGGGCGGAGTCACCTAGTGCAG,22100 fluorescence intensity (a.u.)

row,Sequence,binding signal
1,CTCTGTCCTATTGGAACATTTCTCTGAAGCAACACCATATCGGAGTCACCTAGTGCAG,9340 fluorescence intensity (a.u.)
2,GCCATTGACAGCGTTGACCAAGTCAGCCGCTCCAGCCTCTCGGAGTCACCTAGTGCAG,14200 fluorescence intensity (a.u.)
3,TATATCTCGTGGTTTGTGGGTTCTTTTCACTTGTTCAGTGCGGAGTCACCTAGTGCAG,14000 fluorescence intensity (a.u.)
4,GCTCGCCCGTCTTTCGCTCTGCCCGCAGCCCGCCGCCGCTCGGAGTCACCTAGTGCAG,14000 fluorescence intensity (a.u.)
5,TTTCAGGTTTTGCATTTCACACCTCTGTCGTCATACTTGACGGAGTCACCTAGTGCAG,17800 fluorescence intensity (a.u.)
6,CTTCCTAACGTTCATATCTCTGTGTTTTTAGTGTGTCATACGGAGTCACCTAGTGCAG,9860 fluorescence intensity (a.u.)
7,ATCTGGGTTCTTTTTTTTTCTTTTTTTGCCGGGTTTTTTTCGGAGTCACCTAGTGCAG,14800 fluorescence intensity (a.u.)
8,ATGGTGGCCGGTCTTTTTTCCTCTTCGCTCGATGCCAAAACGGAGTCACCTAGTGCAG,8270 fluorescence intensity (a.u.)
9,GAATCCACCGCATTTTTCCGCCGCCCCACGCGGCGCCACCCGGAGTCACCTAGTGCAG,19700 fluorescence intensity (a.u.)
10,TTTTGTCTACTGCGCCTACCACGCCGTTGTCCACTACCTCCGGAGTCACCTAGTGCAG,10400 fluorescence intensity (a.u.)
11,GGGATTTCATATATCTGGTTTTGCGGTTGGGGACGATTTTCGGAGTCACCTAGTGCAG,12300 fluorescence intensity (a.u.)
12,GTTCCAGCTTCATGCATGCACACACACAGTAGCTCGTGCTCGGAGTCACCTAGTGCAG,29300 fluorescence intensity (a.u.)
13,ACACTCTCGCCGTCGCCGCCTCCTCGCCTCCGCTTACTCCCGGAGTCACCTAGTGCAG,16700 fluorescence intensity (a.u.)
14,GATGCGCGCGAACGGAGACGACGGGGTAGGGTGGGGAGGGCGGAGTCACCTAGTGCAG,12300 fluorescence intensity (a.u.)
15,GGCTAGGTTGTGCGCGCCCTTCTCGATGTAGCAATAGCAACGGAGTCACCTAGTGCAG,8520 fluorescence intensity (a.u.)
16,CTATGAAGTTAAAAATACGCTCATCAGAAAGGATATATTTCGGAGTCACCTAGTGCAG,57200 fluorescence intensity (a.u.)
17,AAATCTGTAGCCCGCTGCTTTTCTCTCTCCTTATTTATCTCGGAGTCACCTAGTGCAG,11200 fluorescence intensity (a.u.)
18,AATGTTGTCCTGTCGGCTGCTTCTGCTCCAACGTCAAGTTCGGAGTCACCTAGTGCAG,8140 fluorescence intensity (a.u.)
19,CTTGTAGCTGTAATTCCCTATTGTTGTTTTTCGGTACTGTCGGAGTCACCTAGTGCAG,13200 fluorescence intensity (a.u.)
20,ACGTTAGTTAAAAAGTCAACGGCGTCATCCATTAAAATACCGGAGTCACCTAGTGCAG,8900 fluorescence intensity (a.u.)
21,TACTCAATGTCTAATGGGGTGTTTGGATGGGACTAATTTTCGGAGTCACCTAGTGCAG,13000 fluorescence intensity (a.u.)
22,TCAAACCTCGCGACTTCTTCTTCCACCTCTCGCTCCGGGCCGGAGTCACCTAGTGCAG,11800 fluorescence intensity (a.u.)
23,GATTGGGCGATTTCATCTTCTTCTTGGCCTTGAGGCGGTACGGAGTCACCTAGTGCAG,10000 fluorescence intensity (a.u.)
24,AACATATAAACTCAAATCTCCAATTGTTTCCGCTACAAATCGGAGTCACCTAGTGCAG,8100 fluorescence intensity (a.u.)
25,GGGGTGTGTGTGCTCGGCTACTCCGGTGGGTCGGGTCTGGCGGAGTCACCTAGTGCAG,12700 fluorescence intensity (a.u.)
26,AAAAATATTTGACAGCGTTGACTTTTTAGTGCGTATTTGACGGAGTCACCTAGTGCAG,42800 fluorescence intensity (a.u.)
27,CACAGCTTCTTAATTACTCCACCTTAATTAATCGATTAATCGGAGTCACCTAGTGCAG,8680 fluorescence intensity (a.u.)
